Results on 20 compounds are retold here after PubChem BioAssay (NCATS).

For assay [1], the target named is Rap guanine nucleotide exchange factor 3 (Homo sapiens) (UniProt O95398). Description: Confirmatory qHTS for antagonist of cAMP-regulated guanine nucleotide exchange factor 3 (EPAC1) (AID 1645880). Further: nearly all actives have a fitted effect of over 55% in size. Further: potency means the concentration at half of the fitted maximal effect.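 On activity, negative = inhibition: plate controls were DMSO only for no effect and full effect of the ATA control for full effect.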 As to conditions: EPAC1 Rap1B-BODIPY-GDP exchange, fluorescence; activity, negative = inhibition: at 115 µM (top of the series). The essentials:
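Nucleotide exchange uses 100 nM EPAC1, 250 nM RAP1B-BODIPY-GDP and 50 uM GDP, with compounds in a concentration-titration series. After 5 min at room temperature, fluorescence (480 nm ex/540 nm em) is read every 5 min for 30 min. Data are normalized to control ATA and DMSO.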
For orientation: qHTS replaces the single test concentration by a dilution series.

The target is the same in assay [2]. Description: Confirmatory qHTS for agonist of cAMP-regulated guanine nucleotide exchange factor 3 (EPAC1) (AID 1645881).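 Further: EPAC1 catalysed release of BODIPY-GDP from Rap1B seen as fluorescence loss; 100% = effect of cAMP agonist control; nearly all actives have a fitted effect of over 75% in size.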
The target of assay [3] is Rap guanine nucleotide exchange factor 4 (Homo sapiens) (UniProt Q8WZA2). The assay can be described thus: Confirmatory qHTS for agonist of cAMP-regulated guanine nucleotide exchange factor 4 (EPAC2) (AID 1645884).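 Further: nucleotide exchange releases bodipy-GDP from Rap1 and this lowers its fluorescence; on the % scale 0 is the no-effect control and ±100 the full control effect; nearly all actives have a fitted effect of over 65% in size.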
Chain of Rap guanine nucleotide exchange factor 4 (Homo sapiens) (Q8WZA2 whole entry, looked up): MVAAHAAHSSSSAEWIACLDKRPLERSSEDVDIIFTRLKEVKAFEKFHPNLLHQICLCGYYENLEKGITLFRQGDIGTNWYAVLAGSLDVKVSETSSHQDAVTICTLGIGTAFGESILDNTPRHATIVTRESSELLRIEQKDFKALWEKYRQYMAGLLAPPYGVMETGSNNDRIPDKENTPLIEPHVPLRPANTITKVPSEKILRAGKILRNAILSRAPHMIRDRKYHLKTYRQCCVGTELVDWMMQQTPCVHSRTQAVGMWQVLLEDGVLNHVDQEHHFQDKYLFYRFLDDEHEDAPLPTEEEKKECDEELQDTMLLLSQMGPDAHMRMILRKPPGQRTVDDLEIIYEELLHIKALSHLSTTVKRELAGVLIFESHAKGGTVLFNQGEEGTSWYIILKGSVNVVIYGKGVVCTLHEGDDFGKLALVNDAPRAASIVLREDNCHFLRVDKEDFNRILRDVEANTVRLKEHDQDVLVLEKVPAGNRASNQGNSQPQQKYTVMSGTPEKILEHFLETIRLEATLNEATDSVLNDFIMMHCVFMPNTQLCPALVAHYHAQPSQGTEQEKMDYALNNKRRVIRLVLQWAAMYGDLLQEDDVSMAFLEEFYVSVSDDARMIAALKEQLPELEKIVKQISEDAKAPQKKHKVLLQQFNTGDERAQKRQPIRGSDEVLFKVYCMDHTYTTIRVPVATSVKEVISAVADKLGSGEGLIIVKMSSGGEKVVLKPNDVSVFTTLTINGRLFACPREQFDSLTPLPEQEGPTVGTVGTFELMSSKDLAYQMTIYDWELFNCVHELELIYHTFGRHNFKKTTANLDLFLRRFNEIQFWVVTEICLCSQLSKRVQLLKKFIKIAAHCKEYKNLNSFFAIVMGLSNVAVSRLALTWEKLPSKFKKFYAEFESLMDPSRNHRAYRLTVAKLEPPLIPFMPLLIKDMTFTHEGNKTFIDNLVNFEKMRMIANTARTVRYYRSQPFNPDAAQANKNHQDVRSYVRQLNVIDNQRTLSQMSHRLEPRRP
For assay [4] the target is unchanged. Description: Confirmatory qHTS for antagonist of cAMP-regulated guanine nucleotide exchange factor 4 (EPAC2) (AID 1645885). Further: nearly all actives have a fitted effect of over 25% in size. On activity change, negative = inhibition: on the % scale 0 is the no-effect control and ±100 the full control effect.
Assay [5] deals with Rap guanine nucleotide exchange factor 3 (Homo sapiens) (UniProt O95398). Description: Counterscreen qHTS for antagonist of cAMP-regulated guanine nucleotide exchange factor 3 (EPAC1) (AID 1645888).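 Further: fluorescence loss as bound BODIPY-GDP is released from Rap1B; % of control where 0% means no effect.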 The essentials:
(§1)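 Measured: fluorescence of BODIPY-GDP bound to Rap1B, which falls as exchange proceeds. Conditions include 50 uM competing GDP, 5 and 30 min reads, and a later cAMP challenge for antagonist detection.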
In general terms: The purpose of a counterscreen is to sort out artefacts and off-target activity.

Assay [6] has the same target. The assay can be described thus: Counterscreen qHTS for agonist of cAMP-regulated guanine nucleotide exchange factor 3 (EPAC1) (AID 1645889). Further: nearly all actives have a fitted effect of over 40% in size. Further: potency means the concentration at half of the fitted maximal effect. On activation: % of control where 0% means no effect. The essentials: as §1

Inconclusive results are not listed. Unmarked numbers belong to inactive results. Activity calls are given as the source filed them. The call rests on the fitted dose curve; in most records, active means well fitted curve in the direction sought with a large enough effect; inconclusive means small, poorly fitted or top-dose-only effect, or another doubt; inactive means no such curve, though single readings can be large; an effect the other way counts as inactive or inconclusive.

Chain of Rap guanine nucleotide exchange factor 3 (Homo sapiens) (O95398 whole entry, looked up): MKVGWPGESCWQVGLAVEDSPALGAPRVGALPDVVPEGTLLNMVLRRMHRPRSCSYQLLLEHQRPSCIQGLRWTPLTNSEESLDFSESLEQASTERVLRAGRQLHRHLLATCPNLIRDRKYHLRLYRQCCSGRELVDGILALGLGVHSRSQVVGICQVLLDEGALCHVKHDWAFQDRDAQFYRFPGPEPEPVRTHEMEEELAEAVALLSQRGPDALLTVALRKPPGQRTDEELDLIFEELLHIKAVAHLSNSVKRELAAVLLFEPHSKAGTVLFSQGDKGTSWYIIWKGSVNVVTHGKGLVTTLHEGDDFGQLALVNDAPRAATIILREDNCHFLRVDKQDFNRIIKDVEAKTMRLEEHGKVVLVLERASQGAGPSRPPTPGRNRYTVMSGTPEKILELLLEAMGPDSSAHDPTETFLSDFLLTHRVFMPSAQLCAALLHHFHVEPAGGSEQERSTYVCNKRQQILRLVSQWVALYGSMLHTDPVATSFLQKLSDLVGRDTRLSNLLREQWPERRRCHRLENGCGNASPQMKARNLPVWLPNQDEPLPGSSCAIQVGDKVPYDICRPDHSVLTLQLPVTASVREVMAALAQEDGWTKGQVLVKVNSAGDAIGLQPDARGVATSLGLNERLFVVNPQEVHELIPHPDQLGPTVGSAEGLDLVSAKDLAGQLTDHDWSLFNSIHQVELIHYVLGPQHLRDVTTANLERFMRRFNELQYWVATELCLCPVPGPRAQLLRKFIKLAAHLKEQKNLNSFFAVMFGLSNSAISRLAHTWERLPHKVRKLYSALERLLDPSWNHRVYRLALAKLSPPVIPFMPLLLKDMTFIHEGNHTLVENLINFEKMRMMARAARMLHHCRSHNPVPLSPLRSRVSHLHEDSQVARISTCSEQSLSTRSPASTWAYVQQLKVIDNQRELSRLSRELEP

`O=C1CCC([N+](=O)[O-])C(c2cccc3ccccc23)N1` (stereo not given): the Potency result in assay [1], in assay [2] and in assay [4] was “inactive” each time. In addition, the activation is 0% [at 17.1 µM, percent relative to cAMP agonist control] in assay [3] and 45.7% [at 30.8 µM] in assay [6]. Moreover, the activity change, negative = inhibition in assay [5] was -21.9% [at 30.8 µM].

For `Cc1ccc(C(=O)N2CCN(c3ccccc3)CC2)cc1S(=O)(=O)N1CCOCC1`, the Potency result in assay [1], in assay [2], in assay [3], in assay [4], in assay [5] and in assay [6] was “inactive” throughout.

For the compound `N#Cc1c(Nc2ccccc2)sc(C(=O)c2ccccc2)c1N`, the Potency entry in assay [1], in assay [2] and in assay [4] was “inactive” throughout. For the same compound, the activation in assay [3] was 9.46% [at 17.1 µM, percent relative to cAMP agonist control]; in assay [6], 19.9% [at 30.8 µM]. Besides, the activity change, negative = inhibition in assay [5] was 13.4% [at 30.8 µM].

As to `COc1ccc(C(=O)Nc2cccc(/C=C(/CCC(=O)O)c3nc4ccccc4s3)c2)cc1`, in assay [1], the Potency was 15.1 µM (active). Also, the Potency entry in assay [2], in assay [3], in assay [4], in assay [5] and in assay [6] was “inactive” in each case.

Consider `Cc1ccc(-c2c3c(=O)n(C)c(=O)n(C)c3c3c(C(F)(F)F)nc4ccccc4n23)cc1`, for which the Potency entry in assay [1], in assay [2], in assay [3], in assay [4], in assay [5] and in assay [6] was “inactive” throughout.

`CCN(CC(=O)Nc1ccc(OC)cc1)C(=O)Cc1cccs1`: the Potency in assay [1] was 67.5 µM (active). Moreover, the Potency result in assay [2], in assay [3], in assay [4], in assay [5] and in assay [6] was “inactive” each time.

In the case of `COc1cccc(OC)c1C(=O)NC(=S)NNC(=O)[C@H]1C[C@@H]1c1ccccc1`, the Potency entry in assay [1], in assay [2], in assay [3], in assay [4], in assay [5] and in assay [6] was “inactive” throughout.

For `CCc1ccc(NC(=O)CSc2nc(-c3ccccc3)c(C#N)c(=O)[nH]2)cc1`, in assay [1], the Potency was 75.7 µM (active). For the same compound, the Potency entry in assay [2], in assay [3], in assay [5] and in assay [6] was “inactive” each time. Also, in assay [4], the outcome was “inactive [at 12.7 µM]”.

Consider `Cc1[nH][nH]c(=O)c1C(c1ccc(-c2ccc(Cl)c(C(=O)O)c2)o1)c1c(C)[nH][nH]c1=O`, for which the Potency result in assay [1], in assay [2] and in assay [4] was “inactive” throughout. Besides, the activation in assay [3] is 10.1% [at 17.1 µM, percent relative to cAMP agonist control]. Further, the activity change, negative = inhibition in assay [5] was 34.9% [at 30.8 µM]. For the same compound, in assay [6], the Potency was 11.2 µM (active).

`O=C(CCCOc1ccccc1)Nc1ccc(Cl)cn1`: the Potency result in assay [1], in assay [2], in assay [3], in assay [4], in assay [5] and in assay [6] was “inactive” each time.

For the compound `Cc1ccc(S(=O)(=O)NN2C(=O)/C(=C/c3cccnc3)SC2=S)cc1`, the Potency in assay [1] was 42.6 µM (active). The Potency result in assay [2], in assay [3], in assay [4], in assay [5] and in assay [6] was “inactive” in each case.

Consider `CC1CCC/C(=C\Nc2ccc(O)cc2)C1=O` (stereo not given), for which the Potency result in assay [1], in assay [2] and in assay [4] was “inactive” throughout. Besides, the activation in assay [3] was 6.29% [at 17.1 µM, percent relative to cAMP agonist control]; in assay [6] it was 3.58% [at 30.8 µM]. Further, the activity change, negative = inhibition in assay [5] was -12.6% [at 30.8 µM].

As for `Cc1ccc(N=Cc2cc(Cc3ccccc3Cl)cc([N+](=O)[O-])c2O)c(O)c1`, the Potency in assay [1] is 10.7 µM (active). In addition, the Potency entry in assay [2], in assay [3], in assay [4], in assay [5] and in assay [6] was “inactive” throughout.

With `CCc1ccc(C(=O)c2cn(CC(=O)Nc3cccc(OC)c3)c3ccc(OC)cc3c2=O)cc1`, the Potency in assay [1] was 53.6 µM (active). Also, the Potency result in assay [2], in assay [3], in assay [4], in assay [5] and in assay [6] was “inactive” in each case.

With `Cc1cccc(C(=O)Nc2cc(S(=O)(=O)N3CCOCC3)ccc2N2CCCC2)c1`, the Potency entry in assay [1], in assay [2], in assay [3], in assay [4], in assay [5] and in assay [6] was “inactive” each time.

For `COc1ccc(/C(N)=N/OC(=O)c2ccc(C)c([N+](=O)[O-])c2)cc1`, the Potency result in assay [1], in assay [2] and in assay [4] was “inactive” in each case. For the same compound, the activation in assay [3] is 8.03% [at 17.1 µM, percent relative to cAMP agonist control]; in assay [6] it was 16.7% [at 30.8 µM]. In assay [5], the activity change, negative = inhibition is 4.78% [at 30.8 µM].

For `CCc1nnc(NC(=O)c2ccc(-c3cccc(C(F)(F)F)c3)o2)s1`, the Potency result in assay [1], in assay [2] and in assay [4] was “inactive” in each case. For the same compound, the activation in assay [3] is 4.04% [at 17.1 µM, percent relative to cAMP agonist control]; in assay [6], 26.6% [at 30.8 µM]. Moreover, the activity change, negative = inhibition in assay [5] is 7.54% [at 30.8 µM].

As for `Cc1cccc(C)c1Nc1nn2c(=O)c3cc4c(cc3nc2s1)OCO4`, the Potency result in assay [1], in assay [2], in assay [3], in assay [4], in assay [5] and in assay [6] was “inactive” throughout.

With `COC(=O)COc1ccc(C(c2c(C)[nH][nH]c2=O)c2c(C)[nH][nH]c2=O)cc1`, the Potency result in assay [1], in assay [2], in assay [3], in assay [4], in assay [5] and in assay [6] was “inactive” in each case.

Regarding `CCCCn1cc2c(c1-c1ccccc1Br)c(=O)n(C)c(=O)n2C`, the Potency entry in assay [1], in assay [2], in assay [3], in assay [4], in assay [5] and in assay [6] was “inactive” each time.
